The text below walks through data of PubChem BioAssay (NCATS).

Experiment [1] can be described thus: Counterscreen qHTS for small molecule stabilizers of the endoplasmic reticulum resident proteome: GLuc-NoTag assay (AID 1508627).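 Note: 0% = thapsigargin alone and -100% = DMSO vehicle control.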 In outline: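 Secreted GLuc lacking the SERCaMP modification is measured in SH-SY5Y cells exposed to compound for 19 h and then to thapsigargin (100 nM, 4 h) to deplete ER calcium; hits retested at 11 concentrations, up to 76.6 uM.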

A short description of experiment [2]: Confirmatory qHTS for small molecule stabilizers of the endoplasmic reticulum resident proteome: Secreted ER Calcium Modulated Protein (SERCaMP) assay (AID 1508628). Note: nearly all actives have a fitted effect of over 40% in size. Note: potency is the fitted concentration of half-maximal effect. In outline:
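GLuc-SERCaMP-expressing SH-SY5Y cells, pretreated 16 h with compound, are challenged with thapsigargin to empty ER calcium stores; after 4 h, coelenterazine is added directly to the medium and luminescence is imaged.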
On the technique in general: Quantitative high-throughput screening tests each substance at several concentrations.

The nature of experiment [3]: Cell Viability qHTS for small molecule stabilizers of the endoplasmic reticulum resident proteome (AID 1508629).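 Note: human SH-SY5Y neuroblastoma cells carrying the GLuc-SERCaMP reporter; compound exposure about 46 h in total before the viability read; % is set by controls: 0 for no effect and ±100 for the full control effect.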 The following applies: cell viability counter-screen, 100 nM thapsigargin for final 4 h.
Experiment [4] addresses Glutathione peroxidase 1 (Homo sapiens) (UniProt P07203). Nature of the experiment: Primary qHTS Assay for Inhibitors of Recombinant Selenoprotein Glutathione Peroxidase 1 (GPX1) (AID 1845191). Note: % is set by controls: 0 for no effect and ±100 for the full control effect; nearly all actives have a fitted effect of over 65% in size. In outline:
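GPX1 10 nM, GR 100 nM, GSH 1 mM, NADPH 0.5 mM, CHP 0.5 mM (final). 30-min cpd preincubation, RT. Ex340/Em450 read t=0, t=15 min.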

The target of experiment [5] is Phospholipid hydroperoxide glutathione peroxidase GPX4 (Homo sapiens) (UniProt P36969). Nature of the experiment: Primary qHTS Assay for Inhibitors of Recombinant Selenoprotein Glutathione Peroxidase 4 (GPX4) (AID 1845192). Note: % is set by controls: 0 for no effect and ±100 for the full control effect; nearly all actives have a fitted effect of over 65% in size. The following applies: outcome: dose series up to 50 µM unless noted. The essentials: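 qHTS, GR-coupled: GPX4 200 nM + cpd 30 min RT → GSH 1 mM, NADPH 0.5 mM, GR 100 nM → CHP 0.5 mM start; fluor 340/450 at t0 and t15 min; no-enzyme wells as control.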
Phospholipid hydroperoxide glutathione peroxidase GPX4 (Homo sapiens), sequence (P36969 whole entry, looked up): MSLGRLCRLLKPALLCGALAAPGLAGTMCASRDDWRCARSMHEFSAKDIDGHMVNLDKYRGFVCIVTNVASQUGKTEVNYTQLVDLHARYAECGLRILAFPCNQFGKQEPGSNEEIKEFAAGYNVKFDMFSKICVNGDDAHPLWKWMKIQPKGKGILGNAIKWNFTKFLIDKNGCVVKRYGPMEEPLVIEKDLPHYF

The target of experiment [6] is Lysosomal acid glucosylceramidase (Homo sapiens) (UniProt P04062). Kind of experiment: Glucocerebrosidase-p2 (AID 348; in the data active = potency below about 10 µM; note: potency is the fitted concentration of half-maximal effect). The following applies: purified GBA, blue fluorogenic substrate, 40 min. The essentials: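 Normal human glucocerebrosidase (0.2 nM) with blue fluorogenic substrate (80 uM final) in citrate/phosphate pH 5.9 with 10mM sodium taurocholate, 0.01% tween-20; 40 min RT, NaOH/glycine stop; fluorescence Ex 365/Em 440; AC50 from a titration from 0.6 nM upwards.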
Lysosomal acid glucosylceramidase (Homo sapiens), sequence (P04062 whole entry, looked up): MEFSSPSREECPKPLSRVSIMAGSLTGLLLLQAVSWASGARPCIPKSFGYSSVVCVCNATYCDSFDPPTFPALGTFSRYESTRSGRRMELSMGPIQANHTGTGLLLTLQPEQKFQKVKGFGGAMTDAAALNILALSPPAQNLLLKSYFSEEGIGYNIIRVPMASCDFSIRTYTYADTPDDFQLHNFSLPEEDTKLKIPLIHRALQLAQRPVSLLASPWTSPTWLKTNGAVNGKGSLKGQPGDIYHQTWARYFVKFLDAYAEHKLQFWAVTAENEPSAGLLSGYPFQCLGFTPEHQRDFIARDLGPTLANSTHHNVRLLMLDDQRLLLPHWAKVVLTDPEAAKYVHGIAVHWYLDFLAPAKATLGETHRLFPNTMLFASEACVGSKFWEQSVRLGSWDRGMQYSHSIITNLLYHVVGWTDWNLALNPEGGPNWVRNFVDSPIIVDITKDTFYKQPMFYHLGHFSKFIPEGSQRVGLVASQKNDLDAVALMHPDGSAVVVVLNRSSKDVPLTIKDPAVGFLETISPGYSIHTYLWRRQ

A short description of experiment [7]: AP1 Signaling Pathway (AID 357; active = well fitted curve in either direction with a large enough effect, not every such curve was filed as active; note: % is set by controls: 0 for no effect and ±100 for the full control effect). The following applies: ME-180 AP-1-bla reporter, EGF-induced, beta-lactamase ratio, 5 h; at 7.69 µM (top of the series) unless noted. In outline:
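ME-180 cells with beta-lactamase reporter under AP-1 response element, stimulated with EC50 EGF; compounds tested in titration series, 5 h at 37 °C. CCF4 substrate added 2.5 h at room temperature; 460/530 nm emission ratio gave %activity and AC50.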

The nature of experiment [8]: NFAT Signaling Pathway (AID 444; active = well fitted curve in either direction with a large enough effect, not every such curve was filed as active;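 note: carbachol stimulus at about its EC50 of 1 µM final; % is set by controls: 0 for no effect and ±100 for the full control effect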). The following applies: Jurkat NFAT-bla M1, carbachol, beta-lactamase ratio, 5 h; at 7.69 µM (top of the series) unless noted. In outline: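 Jurkat cells carrying an NFAT-driven β-lactamase reporter and co-transfected muscarinic M1 receptor were treated with compound plus carbachol (1 uM final, an EC50 level) for 5 h at 37 °C. CCF4 loading followed for 1 h at RT; 460/530 nm ratio gave %activity.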

Experiment [9] is described as follows: Stat Signaling Pathway (AID 446; active = well fitted curve in either direction with a large enough effect, not every such curve was filed as active;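 note: ME-180 cervical cancer cells given 40 pM IL-6 alongside compound; SIE-controlled beta-lactamase reporter measured as 460/530 nm FRET emission ratio; % is set by controls: 0 for no effect and ±100 for the full control effect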). The following applies: ME-180 (cervical carcinoma) SIE beta-lactamase reporter, IL-6 stimulated, 5 h; at 7.69 µM (top of the series) unless noted. In outline: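 Overnight-plated ME-180 cells bearing a STAT Inducible Element beta-lactamase reporter; 5 h co-exposure to compound and 40 pM IL-6; values normalized to 300 pM IL-6 and 125 nM JAK inhibitor controls.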

Experiment [10] concerns the target Glucocorticoid receptor (Homo sapiens) (UniProt P04150). Nature of the experiment: GR-GFP Redistribution (AID 450;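 active = compounds whose dose series gives a full or clear partial fitted curve of increased nuclear translocation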; note: potency is the fitted concentration of half-maximal effect). The following applies: U2OS GR-GFP nuclear translocation, laser cytometry, 2 h.
The target is the same in experiment [11]. Nature of the experiment: GR-EFC Redistribution (AID 451; calls by dose curve; note: potency is the fitted concentration of half-maximal effect). The following applies: CHO-K1 GR-EFC translocation, beta-gal luminescence, 2 h. The essentials:
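CHO-K1 cells stably expressing nuclear-localized β-gal enzyme acceptor and GR fused C-terminally to the enzyme donor fragment; ligand-driven nuclear translocation restores β-gal by complementation. Compounds titrated up to 46 uM final, 2 h at 37 °C; luminescence read.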

The target in experiment [12] is Mitogen-activated protein kinase 10 (Mus musculus) (UniProt Q61831). Nature of the experiment: JNK3 AlphaScreen Assay (AID 530; active = well fitted curve in either direction with a large enough effect, not every such curve was filed as active). In outline:
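Biotinylated GST-cJun(1-79) served as substrate for JNK3 in HepG2 lysates stimulated with IL-1beta and TNF-alpha. ATP was 10 uM final, pH 7.6. Ser73 phosphorylation was quantified by AlphaScreen (680 nm excitation).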
In general terms: Bead proximity is the source of the signal in Alpha formats.

The target of experiment [13] is 3',5'-cyclic-AMP phosphodiesterase 4B (Homo sapiens) (UniProt Q07343). Nature of the experiment: qHTS Assay for Inhibitors of PDE-IV (AID 607; active = well fitted activation curve with a large enough effect in the main read-out, with a control signal flat, not every such curve was filed as active; note: % of control where 0% means no effect). In outline: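 Live HEK293 cells with a modified cyclic nucleotide-gated (CNG) channel report intracellular cAMP via membrane-potential dye fluorescence (ex 535/em 590 nm). Endogenous PDE-IV was targeted. Compounds were tested at up to 22.9 uM final; RO 20-1724 100 uM served as control.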
3',5'-cyclic-AMP phosphodiesterase 4B (Homo sapiens), sequence (Q07343 whole entry, looked up): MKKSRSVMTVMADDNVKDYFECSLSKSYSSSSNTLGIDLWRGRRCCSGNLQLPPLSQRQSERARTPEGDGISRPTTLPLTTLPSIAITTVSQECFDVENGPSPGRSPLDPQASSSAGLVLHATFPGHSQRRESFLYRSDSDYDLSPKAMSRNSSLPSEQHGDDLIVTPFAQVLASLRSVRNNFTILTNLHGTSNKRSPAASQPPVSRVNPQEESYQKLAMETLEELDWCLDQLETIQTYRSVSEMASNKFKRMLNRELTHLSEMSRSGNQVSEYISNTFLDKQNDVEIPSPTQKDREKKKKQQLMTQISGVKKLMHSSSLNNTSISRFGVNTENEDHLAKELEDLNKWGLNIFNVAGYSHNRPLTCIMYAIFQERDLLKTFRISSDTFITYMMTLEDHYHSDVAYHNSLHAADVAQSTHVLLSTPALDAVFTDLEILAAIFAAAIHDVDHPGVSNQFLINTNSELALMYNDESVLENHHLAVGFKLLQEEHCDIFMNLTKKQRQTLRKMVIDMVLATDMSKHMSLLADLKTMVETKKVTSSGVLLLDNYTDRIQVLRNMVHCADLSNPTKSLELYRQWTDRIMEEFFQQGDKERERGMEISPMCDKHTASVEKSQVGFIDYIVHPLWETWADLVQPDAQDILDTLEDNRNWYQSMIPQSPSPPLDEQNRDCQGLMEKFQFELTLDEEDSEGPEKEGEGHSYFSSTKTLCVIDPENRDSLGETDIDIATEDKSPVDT

A short description of experiment [14]: Confirmation and Secondary Assay for Modulators of Hemoglobin Beta Chain Splicing at IVS2 654 locus (AID 910). Note: % of control where 0% means no effect. The essentials: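 HeLa cells stably carrying EGFP interrupted by mutant beta-globin IVS2-654 intron (CMV-driven) were treated with compound for 2 days at 37C; corrected splicing was scored as total peak GFP intensity per well (488 nm excitation, 500-520 nm emission).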

The nature of experiment [15]: Confirmation and Secondary Assay for Modulators of Hemoglobin Beta Chain Splicing at IVS2 705 locus (AID 930).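 Note: HeLa cells stably expressing the EGFP-705 splicing reporter; GFP fluorescence per well restored by corrected splicing of the IVS2-705 intron in EGFP; % of control where 0% means no effect.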 The essentials: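 Read-out: total peak GFP fluorescence per well (488 nm excitation, 500-520 nm emission) by laser-scanning cytometry. Cells: HeLa EGFP-705 splicing reporter, 2 days compound exposure in Optimem/2% FCS.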
The nature of experiment [16]: qHTS Assay for Lipid Storage Modulators (AID 1519; calls by dose curve). The note with it: Drosophila S3 cells, BODIPY lipid droplet/cell ratio, laser cytometry, cells loaded with oleic acid; for activity change, negative = inhibition: at 57.5 µM (top of the series). The essentials:
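Cells seeded at 5,000 per well were treated with compounds over a concentration series and loaded with oleic acid (400 uM, as added). Lipid droplet fluorescence (488 nm excitation, 500-530 nm channel) was read by laser-scanning cytometry and normalized to 20 uM Triacsin C.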

The target of experiment [17] is Cytochrome P450 1A2 (Homo sapiens) (UniProt P05177). Nature of the experiment: p450-cyp1a2 (AID 410; calls by dose curve; note: potency is the fitted concentration of half-maximal effect). The essentials:
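20nM CYP1A2, 100uM Luciferin-ME (=Km), 100mM KPO4; cpd 10 min RT; +NADPH regen, 60 min RT; stop/detect 20 min; luminescence. Normalized to furafylline 57 uM = full inhibition.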

Experiment [18] addresses Cytochrome P450 3A4 (Homo sapiens) (UniProt P08684). Kind of experiment: qHTS Assay for Activators of Cytochrome P450 3A4 (AID 885). Note: nearly all actives have a fitted effect of over 65% in size. In outline:
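Using 20nM recombinant human CYP3A4 in potassium phosphate (200mM), substrate Luciferin-PPXE at 25uM, luminescent luciferin detection followed a 60-min RT NADPH reaction; data scaled to 57 uM ketoconazole.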

The target of experiment [19] is Ubiquitin carboxyl-terminal hydrolase 1 (Homo sapiens) (UniProt O94782). Nature of the experiment: Inhibitors of USP1/UAF1: Pilot qHTS (AID 504865).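 Note: rhodamine fluorescence freed from ubiquitin-rhodamine substrate followed over time; top concentration of the series differs between compounds; % is set by controls: 0 for no effect and ±100 for the full control effect; nearly all actives have a fitted effect of over 35% in size.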 In outline:
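Kinetic fluorescence assay: 1nM USP1/UAF1, 15 min compound preincubation, then 150nM Ub-Rho; 480/540 nm.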

Experiment [20] addresses Cytochrome P450 3A4 (Homo sapiens) (UniProt P08684). Kind of experiment: qHTS Assay for Inhibitors and Substrates of Cytochrome P450 3A4 (AID 884). Note: potency is the fitted concentration of half-maximal effect; nearly all actives have a fitted effect of over 50% in size. The essentials:
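Luminescent readout of luciferin produced by CYP3A4 (20 nM) dealkylation of Luciferin-PPXE, 25 uM (its KM). NADPH-driven reaction ran 60 min at RT after 10 min compound preincubation; data scaled to 57 uM ketoconazole as 100% inhibition.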

Experiment [21] deals with Dual specificity protein kinase CLK4 (Homo sapiens) (UniProt Q9HAZ1). Nature of the experiment: qHTS Assay for Inhibitors of CDC-like Kinase 4 (Kinase-Glo Assay) (AID 1770). Note: % is set by controls: 0 for no effect and ±100 for the full control effect; nearly all actives have a fitted effect of over 65% in size. The essentials: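 Inhibition was judged from remaining ATP, measured by Ultra-Glo luciferase bioluminescence after Clk4 (25 nM) had acted on RS peptide at 1 uM ATP for 4.5 hours, room temperature.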
Dual specificity protein kinase CLK4 (Homo sapiens), sequence (Q9HAZ1 whole entry, looked up): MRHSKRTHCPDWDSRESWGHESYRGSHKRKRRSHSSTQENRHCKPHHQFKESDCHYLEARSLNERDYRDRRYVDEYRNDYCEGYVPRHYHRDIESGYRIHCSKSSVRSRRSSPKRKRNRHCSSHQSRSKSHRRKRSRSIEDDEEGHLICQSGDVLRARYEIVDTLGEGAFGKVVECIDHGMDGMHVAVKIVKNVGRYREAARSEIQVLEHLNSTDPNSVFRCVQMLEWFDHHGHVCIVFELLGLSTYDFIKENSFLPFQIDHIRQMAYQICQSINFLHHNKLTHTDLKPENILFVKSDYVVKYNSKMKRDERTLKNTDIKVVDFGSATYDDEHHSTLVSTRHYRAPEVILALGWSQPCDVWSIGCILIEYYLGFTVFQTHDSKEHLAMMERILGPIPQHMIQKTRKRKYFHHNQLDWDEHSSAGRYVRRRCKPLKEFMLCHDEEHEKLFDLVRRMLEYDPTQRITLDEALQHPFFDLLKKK

The target is the same in experiment [22]. Kind of experiment: qHTS Assay for Inhibitors of CDC-like Kinase 4 (ADP-FP Assay) (AID 1795).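 Note: recombinant human CLK4 phosphorylating RS repeat peptide at 1 µM ATP; % is set by controls: 0 for no effect and ±100 for the full control effect; nearly all actives have a fitted effect of over 60% in size.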 The essentials:
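Inhibition of ADP formation by 6.25 nM Clk4 is measured using 1 uM ATP and 100 uM RS repeat peptide over one hour. Produced ADP displaces a fluorescent tracer from antibody, lowering polarization.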

The mark [23] stands for this setting: measured here: cell count channel max response.
Where [24] appears, read: measured here: lipid channel max response.

Each structure is given as a SMILES string. Inconclusive results are not listed. Active and inactive are the calls of the source. Unless noted, calls come from the whole dose curve; as a rule, active = well fitted curve in the direction sought with a large enough effect; inconclusive = small, poorly fitted or top-dose-only effect, or another doubt; inactive = no such curve, though single readings can be large; an effect the other way counts as inactive or inconclusive.

Cytochrome P450 3A4 (Homo sapiens), sequence (P08684 whole entry, looked up): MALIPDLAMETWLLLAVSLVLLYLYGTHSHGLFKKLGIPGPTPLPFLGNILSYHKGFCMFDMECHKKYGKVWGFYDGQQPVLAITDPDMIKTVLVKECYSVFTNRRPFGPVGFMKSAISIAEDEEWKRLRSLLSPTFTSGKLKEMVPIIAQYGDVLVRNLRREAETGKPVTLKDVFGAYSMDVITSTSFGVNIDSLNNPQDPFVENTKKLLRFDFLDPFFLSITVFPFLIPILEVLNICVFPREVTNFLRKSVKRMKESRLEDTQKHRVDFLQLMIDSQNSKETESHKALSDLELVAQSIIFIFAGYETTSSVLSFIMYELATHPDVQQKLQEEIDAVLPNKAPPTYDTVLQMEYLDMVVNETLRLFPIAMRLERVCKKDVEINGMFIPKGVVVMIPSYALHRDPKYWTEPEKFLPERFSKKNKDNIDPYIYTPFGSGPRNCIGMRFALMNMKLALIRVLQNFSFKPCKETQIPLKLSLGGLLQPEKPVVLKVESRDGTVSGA
Glucocorticoid receptor (Homo sapiens), sequence (P04150 whole entry, looked up): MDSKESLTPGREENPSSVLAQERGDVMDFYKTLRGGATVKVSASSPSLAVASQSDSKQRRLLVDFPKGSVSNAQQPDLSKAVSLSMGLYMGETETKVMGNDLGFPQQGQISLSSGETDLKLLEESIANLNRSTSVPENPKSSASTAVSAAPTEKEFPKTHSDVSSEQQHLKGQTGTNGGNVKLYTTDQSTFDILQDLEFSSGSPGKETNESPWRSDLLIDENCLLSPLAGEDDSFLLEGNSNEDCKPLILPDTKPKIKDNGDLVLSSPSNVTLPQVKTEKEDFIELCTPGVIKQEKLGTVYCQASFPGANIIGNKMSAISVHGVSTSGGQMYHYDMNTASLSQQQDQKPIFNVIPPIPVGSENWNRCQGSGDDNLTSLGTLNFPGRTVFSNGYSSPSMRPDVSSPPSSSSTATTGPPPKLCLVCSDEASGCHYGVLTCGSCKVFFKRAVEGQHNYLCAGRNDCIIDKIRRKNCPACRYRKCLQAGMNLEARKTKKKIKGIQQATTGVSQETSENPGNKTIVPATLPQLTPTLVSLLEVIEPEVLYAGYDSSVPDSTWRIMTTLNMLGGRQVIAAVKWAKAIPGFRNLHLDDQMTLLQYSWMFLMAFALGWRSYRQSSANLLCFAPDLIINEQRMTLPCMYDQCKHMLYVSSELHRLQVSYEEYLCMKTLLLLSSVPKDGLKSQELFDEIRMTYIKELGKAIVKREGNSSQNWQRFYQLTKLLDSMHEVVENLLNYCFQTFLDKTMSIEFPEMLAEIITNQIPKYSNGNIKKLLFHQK
Cytochrome P450 1A2 (Homo sapiens), sequence (P05177 whole entry, looked up): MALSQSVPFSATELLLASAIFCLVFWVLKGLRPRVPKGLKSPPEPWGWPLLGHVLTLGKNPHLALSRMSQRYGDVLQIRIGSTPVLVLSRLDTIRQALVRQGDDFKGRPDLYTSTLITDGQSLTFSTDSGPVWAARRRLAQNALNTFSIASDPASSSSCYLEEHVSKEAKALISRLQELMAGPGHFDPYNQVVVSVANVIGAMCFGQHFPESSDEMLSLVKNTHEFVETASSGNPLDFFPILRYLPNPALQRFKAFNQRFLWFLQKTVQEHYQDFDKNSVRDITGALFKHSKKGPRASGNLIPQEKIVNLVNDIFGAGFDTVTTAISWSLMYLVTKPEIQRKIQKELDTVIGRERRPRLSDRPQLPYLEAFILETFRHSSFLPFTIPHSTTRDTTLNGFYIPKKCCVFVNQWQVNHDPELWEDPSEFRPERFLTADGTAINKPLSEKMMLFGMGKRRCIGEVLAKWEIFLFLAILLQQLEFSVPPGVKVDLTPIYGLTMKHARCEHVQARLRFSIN
Ubiquitin carboxyl-terminal hydrolase 1 (Homo sapiens), sequence (O94782 whole entry, looked up): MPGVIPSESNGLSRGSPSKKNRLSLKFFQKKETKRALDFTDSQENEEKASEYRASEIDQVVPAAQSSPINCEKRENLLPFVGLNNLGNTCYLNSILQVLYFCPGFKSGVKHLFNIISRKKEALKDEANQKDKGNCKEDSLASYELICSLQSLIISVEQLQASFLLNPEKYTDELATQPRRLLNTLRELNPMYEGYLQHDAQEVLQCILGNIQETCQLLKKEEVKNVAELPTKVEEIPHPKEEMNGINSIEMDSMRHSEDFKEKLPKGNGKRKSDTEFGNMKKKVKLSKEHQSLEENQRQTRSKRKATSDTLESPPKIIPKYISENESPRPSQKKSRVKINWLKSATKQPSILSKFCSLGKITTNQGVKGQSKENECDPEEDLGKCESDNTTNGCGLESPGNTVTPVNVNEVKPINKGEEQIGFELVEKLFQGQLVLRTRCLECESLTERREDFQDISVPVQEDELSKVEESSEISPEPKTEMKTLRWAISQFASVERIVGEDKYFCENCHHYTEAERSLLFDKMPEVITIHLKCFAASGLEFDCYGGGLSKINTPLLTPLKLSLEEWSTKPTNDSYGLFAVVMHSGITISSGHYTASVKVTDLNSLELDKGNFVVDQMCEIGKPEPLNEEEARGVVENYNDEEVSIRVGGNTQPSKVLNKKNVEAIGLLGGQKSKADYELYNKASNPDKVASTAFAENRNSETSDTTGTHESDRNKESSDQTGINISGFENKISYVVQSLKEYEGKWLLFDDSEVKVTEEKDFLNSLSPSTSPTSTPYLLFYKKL
Glutathione peroxidase 1 (Homo sapiens), sequence (P07203 whole entry, looked up): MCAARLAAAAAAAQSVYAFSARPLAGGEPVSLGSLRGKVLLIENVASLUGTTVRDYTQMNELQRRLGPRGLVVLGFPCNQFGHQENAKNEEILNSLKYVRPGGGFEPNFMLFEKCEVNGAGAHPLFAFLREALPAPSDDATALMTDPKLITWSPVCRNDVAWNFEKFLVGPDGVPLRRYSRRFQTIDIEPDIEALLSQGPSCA

On to `OC[C@H]1NC[C@@H](O)[C@@H](O)[C@@H]1O`, for which the Potency entry in experiment [1], in [2], in [4] and in experiment [5] was “inactive” throughout. Further, in experiment [3], the max response was 8.42% (inactive).
As to `Cc1noc(C)c1-c1nc(N2CCNCC2)c2ccccc2n1`, the Potency was > 11.4 µM (inactive) in experiment [6], > 46 µM (inactive) in experiment [10], > 46 µM (inactive) in [11] and 14.1 µM (active) in experiment [2]. Also, the activity change, negative = inhibition in experiment [7] was 18.5% (inactive); in experiment [8], -3.25% (inactive); in [16], 9.99% (inactive). In addition, the activity, negative = inhibition in [9] is 13.9% (inactive). For the same compound, the outcome in [12], in [14] and in [15] was inactive. The Potency result in experiment [13] and in experiment [1] was “inactive” in each case. Also, the max response turned out to be 11.4% in experiment [16] (setting [23]) and 19.2% in experiment [16] (setting [24]).
As for `Cc1ccccc1-c1nc(N2CCNCC2)c2ccccc2n1`, the Potency in experiment [6] was > 11.4 µM (inactive); in experiment [17], 5.01 µM (active); in experiment [10], > 46 µM (inactive); in experiment [11], > 46 µM (inactive); in experiment [2], 12.6 µM (active). In addition, the figures for the activity change, negative = inhibition in [7], in experiment [8] and in [16] were 12.7% (inactive), 2.71% (inactive) and 4.63% (inactive), respectively. Moreover, the activity, negative = inhibition in experiment [9] is -10.4% (inactive). In addition, the outcome in [12] was inactive. The Potency entry in experiment [13], in experiment [18], in experiment [19] and in experiment [1] was “inactive” in each case. Further, the max response came to 23.8% in experiment [16] (setting [23]) and 27.5% in experiment [16] (setting [24]).
Regarding `Cc1nc2cnc(N3CCNCC3)nc2n(Cc2cccs2)c1=O`, the Potency was > 11.4 µM (inactive) in [6]; 0.631 µM (active) in [17]; > 46 µM (inactive) in experiment [11]; 3.16 µM (active) in [20]; 25.1 µM (active) in [2]. The values for the activity change, negative = inhibition in [7], in experiment [8] and in experiment [16] were -0.143% (inactive), 6.53% (inactive) and 6.29% (inactive), respectively. For the same compound, the activity, negative = inhibition in experiment [9] is 3.44% (inactive). Besides, the outcome in experiment [12] was inactive. In addition, the Potency result in [13], in [18], in [21], in experiment [22], in [19] and in experiment [1] was “inactive” throughout. Further, the max response was 24.4% in experiment [16] (setting [23]), 28.9% in [16] (setting [24]) and 3.08% (inactive) in [3].
In the case of `COc1ccc(Oc2ncc3nc(-c4cc(F)cc(F)c4)c(=O)n(CCC#N)c3n2)cc1`, the activity change, negative = inhibition in experiment [7] was -6.65% (inactive); in [8], -14.9% (inactive). Also, the activity, negative = inhibition in experiment [9] was -11.4% (inactive). The Potency was > 9.22 µM (inactive) in [10], > 46 µM (inactive) in [11] and 31.6 µM (active) in experiment [2]. In addition, the Potency result in [13] and in experiment [1] was “inactive” each time. Also, the max response in experiment [3] was -0.74% (inactive).
Take `COc1ccc(NC(=O)N2CCC3(CC2)CCN(S(=O)(=O)c2ccccc2)CC3)cc1`: the Potency in [6] is > 11.4 µM (inactive); in experiment [17], 31.6 µM (active); in [11], > 46 µM (inactive). The activity change, negative = inhibition in [7] is -24% (inactive); in experiment [8], -21.7% (inactive); in experiment [16], 2.68% (inactive). The activity, negative = inhibition in experiment [9] was -16.7% (inactive). The compound was classed as inactive in experiment [12]. Besides, the Potency entry in experiment [13], in experiment [18], in experiment [1] and in experiment [2] was “inactive” throughout. For the same compound, the max response was 2.58% in experiment [16] (setting [23]), 8.36% in experiment [16] (setting [24]) and -18.8% (inactive) in experiment [3].
